The structures appear in SMILES notation. Hit rate of the full screen: of about 420,000 compounds, about 64,000 (15%) were called active. Another 27% or so got no clear call; they are omitted. The call rests on the fitted dose curve; in most records, active means well fitted inhibition curve with a large enough effect; inconclusive means small, poorly fitted or top-dose-only effect; inactive means flat fitted curve, though single readings scatter. These entries were drawn from the full list. Where a call stands in place of a potency, no number is given.
Potency means the concentration at half of the fitted maximal effect.

A short description of the experiment: qHTS for Inhibitors of human tyrosyl-DNA phosphodiesterase 1 (TDP1): qHTS in cells in absence of CPT. Further: nearly all actives have a fitted effect of over 55% in size. The note with it: DT40 Tdp1-/- hTDP1 cells, no CPT, ATP luminescence, 48 h; activity change, negative = growth inhibition: at 46.2 µM (top of the series). Put shortly: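 DT40 Tdp1-/-;hTDP1 cells, no CPT (DMSO vehicle only), 400 cells/well; compounds pin-transferred; ≥48 hr, 37 °C; CellTiter-Glo 30 min RT dark, luminescence read.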
A general note: Quantitative high-throughput screening tests each substance at several concentrations.
With `CCCCOCCCNC(=O)C[C@@H]1C[C@@]2(C(=O)OC)CCCCC=C2N(CCC2=CCCCC2)C1=O`, the Potency is 23.1 µM (active).
In the case of `CCOC(=O)N1CCN(C(=O)C2CC(c3ccc(F)cc3)=NO2)CC1` (configuration not stated), the Potency result was “inactive”.
As for `COc1ccc(Nc2ccc([N+](=O)[O-])cn2)cn1`, the entry is “inactive”; as for `CCOC(=O)C1CCN(C(=O)Cn2nc(C)c3c(C)n(-c4ccccc4)nc3c2=O)CC1`, “inactive”; as for `CCc1nnc(NC(=O)c2sc3nc(C)cc(COC)c3c2N)s1`, “inactive”.
For `Cc1cccc(OCCC(=O)Nc2cc(S(=O)(=O)N3CCCCC3)ccc2N2CCOCC2)c1`, the Potency is 20.6 µM (active).
Consider `Cc1ccc(C(=O)OC2=CC(=O)CC(C)(C)C2)cc1`, for which the Potency result was “inactive”.
As for `COC(=O)CSc1nc2ccccc2c(=O)n1Cc1ccccc1`, the entry is “inactive”.
Under `CCOC(=O)c1c(-c2ccccc2)oc2ccc(OCC(=O)NN)cc12` stands “inactive”; under `O=C(CCN1C(=O)C2C3C=CC(C3)C2C1=O)Oc1ccc2ccccc2c1` (configuration not stated), “inactive”; under `COC(=O)CC1=NN(c2nc(C)cc(C)n2)C(=O)C1`, “inactive”.
As for `Cc1ccc(S(=O)(=O)N2CCCC2CO)cc1` (configuration not stated), the entry is “inactive”; as for `Nc1ncnc2c1ncn2C1CC(O)C(CO)O1` (configuration not stated), 4.61 µM (active); as for `CC1C(O)CC2C(C(=O)O)=CO[C@@H](O[C@H]3OC(CO)C(O)C(O)C3O)C21` (some centres not stated), “inactive”.
Regarding `COc1cnn(-c2ccc([N+](=O)[O-])cc2)c(=O)c1Cl`, the Potency result is “inactive”.
With `CCCOc1cccc(C(=O)NCCCNC(=O)c2cccnc2)c1`, the Potency entry was “inactive”.
Take `O=C(/C=C/c1ccc(Cl)cc1)N1CCN(c2ccccc2[N+](=O)[O-])CC1`: the Potency entry is “inactive”.
Under `CCOc1ccc(S(=O)(=O)NCc2ccc3c(c2)OCO3)cc1C` stands “inactive”; under `CCCNC(=O)C1(C)CCN(Cc2ccc(Cl)c(Cl)c2)C1` (configuration not stated), 20.6 µM (active); under `CCCCc1nn2c(=O)cc(COC(=O)c3ccc(NC(=O)c4ccccc4C)cc3)nc2s1`, 14.6 µM (active).
Under `CCOCCCN(C(=O)Cn1nnc(-c2ccc(OC)c(OC)c2)n1)C(CC)C(=O)NC1CCCC1` (configuration not stated) stands “inactive”.
As for `Cc1ccc(-c2ccc(=O)n(CC(=O)NCCCN3CCCCC3)n2)cc1`, the entry is “inactive”; as for `COC(=O)c1ccccc1Sc1c(/C=N/OCc2ccc(Cl)cc2)c(C(F)(F)F)nn1C`, 20.6 µM (active); as for `CC(C)c1nc2ccc(C(=O)O)cc2[nH]1`, “inactive”.
Take `O=[N+]([O-])c1ccccc1OCCCCN1CCCCC1`: the Potency entry is “inactive”.
Take `O=C(Cn1cnc2c(OCc3ccccc3)ncnc21)NCCCn1ccnc1`: the Potency entry is “inactive”.
In the case of `CC(=O)c1ccc(NC(=S)N(Cc2ccccc2)C(C)C2CC2)cc1` (configuration not stated), the Potency entry is “inactive”.
Turning to `CSc1cc(C)[nH]c(=O)n1`, the Potency result was “inactive”.
As to `Clc1ccc(Nc2ccc3ccccc3n2)cc1`, the Potency entry is “inactive”.
For the compound `C=CCN1C(=O)C(Cc2ccc(OCC)cc2)SC1=Nc1ccc(C(=O)O)cc1` (configuration not stated), the Potency result is “inactive”.
In the case of `COc1ccc(C2/C(=C(/O)c3ccccc3)C(=O)C(=O)N2C)c(OC)c1` (configuration not stated), the Potency result was “inactive”.
Under `OCC[C@H]1C[C@@H](O)[C@H](O)[C@@]2(OCCc3ccccc32)O1` stands “inactive”; under `CS(=O)(=O)c1ccc(Cl)c(NC(=O)COC(=O)c2cccc(S(=O)(=O)N3CCCC3)c2)c1`, “inactive”; under `COc1ccccc1NS(=O)(=O)c1ccc(C)c(C(=O)NCC(c2ccco2)N(C)C)c1` (configuration not stated), “inactive”.
Take `Cc1ccc(S(=O)(=O)n2cnc3ccccc32)c(C)c1`: the Potency entry was “inactive”.
`C/C(Cc1ccccc1)=N\NC(=O)CNC(=O)c1ccccc1Cl`: the Potency entry is “inactive”.
In the case of `Cc1cc(C)n(CC(C)NCc2c(C(=O)N3CCOCC3)nc3c(C)cccn23)n1` (configuration not stated), the Potency result is “inactive”.
In the case of `O=C(C1CCCN1S(=O)(=O)c1ccc(Br)cc1)N1CCOCC1` (configuration not stated), the Potency entry was “inactive”.
Under `CCc1ccccc1NC(=O)CSc1nnc(CCNC(=O)OC(C)(C)C)o1` stands “inactive”; under `CC1(C)CC(=O)CC2(C1)NCC(c1ccccc1Cl)c1c2[nH]c2ccccc12` (configuration not stated), 16.4 µM (active).
Take `c1ccc(CNc2ncnc3[nH]ncc23)cc1`: the Potency was 23.1 µM (active).
Take `CC1(C)C(=O)C2(CCCCC2)C(=O)OC1c1cccs1` (configuration not stated): the Potency entry was “inactive”.
Consider `CC(C)Oc1ccc(C(=O)Nc2cc(=O)n(C)c(=O)n2C)cc1`, for which the Potency result is “inactive”.
As for `O=C(Nc1nnc([C@H]2C[C@H](O)[C@@H](CO)O2)s1)c1cccc(Cl)c1`, the entry is “inactive”; as for `COc1ccc(Cn2ccc3nc(C)c(C(=O)Nc4ccc(C)c(F)c4)cc3c2=O)cc1`, “inactive”; as for `Cn1nccc1C(=O)NC1CCCc2c1cnn2-c1ccccc1F` (configuration not stated), 2.06 µM (active).
In the case of `COc1cccc(CNC(=O)C2CC(=O)N(C3CCCCCCC3)C2)c1` (configuration not stated), the Potency entry is “inactive”.
Take `NNC(=O)c1cccc(COCC(F)(F)C(F)F)c1`: the Potency entry is “inactive”.
Under `Cc1ccc(S(=O)(=O)N(CC(=O)Nc2ccc(Cl)cc2Cl)c2ccccc2C)cc1` stands 11.6 µM (active).
As for `CCOCCC(=O)Nc1ccc2c(c1)c(=O)n(C)n2-c1ccc2ccccc2c1`, the figure is 5.8 µM (active); as for `Cc1c(C)c2ccc(OCC(=O)N3CCN(c4cccc(Cl)c4)CC3)cc2oc1=O`, 10.3 µM (active).
Under `COc1ccccc1NC(=O)COC(=O)Cc1ccc(S(=O)(=O)N2CCCCC2)s1` stands “inactive”; under `CCCS(=O)(=O)N1CCCC(C(=O)N2CCN(c3ccccc3)CC2)C1` (configuration not stated), “inactive”.
For the compound `N#Cc1ccc(S(=O)(=O)NCC(=O)OCC(=O)NCCc2ccccc2)cc1`, the Potency entry is “inactive”.
Consider `COc1ccc(-c2nc3ccccc3n2CCC(C)C)cc1OC`, for which the Potency is 25.9 µM (active).
Under `CC(C)(C)OC(=O)CNC(=O)c1[nH]cnc1C(=O)N[C@@H](CCCCN)C(=O)OC(C)(C)C` stands “inactive”.
Regarding `CCOc1ccc(NC(=O)c2ccccc2NS(C)(=O)=O)cc1`, the Potency was 18.4 µM (active).
For `Cc1cc(F)ccc1NC1(c2ccccc2)C(=O)c2ccccc2C1=O`, the Potency entry was “inactive”.
For the compound `Cn1c(=O)c2c(nc(NCCc3ccccc3)n2Cc2ccccc2)n(C)c1=O`, the Potency was 4.11 µM (active).
As for `C[C@@H]1NC(=O)c2cc([N+](=O)[O-])cc(F)c2NCCC[C@@H](C(N)=O)NC(=O)[C@H](CC(N)=O)NC1=O`, the entry is “inactive”; as for `Cc1cccc(NC(=O)CN2C(=O)CNC2=O)c1`, “inactive”.
Take `CN(c1ccc(O)cc1)c1nc(-c2cccnc2)cs1`: the Potency entry is “inactive”.
As for `Cc1c(NC(=O)COC(=O)/C=C/c2cccc(F)c2)c(=O)n(-c2ccccc2)n1C`, the entry is “inactive”.
Regarding `CCOC(=O)c1sc(NC(=O)C2CSC3(C)CCC(=O)N23)nc1C` (configuration not stated), the Potency entry was “inactive”.
As for `CCOc1cc(CO)ccc1OCC(=O)N1CCCCC1`, the Potency result is “inactive”.
As for `CCCC(=O)NC(Nc1ccccc1OC)C(Cl)(Cl)Cl` (configuration not stated), the entry is “inactive”; as for `CCn1c(CC(=O)Nc2ccccc2C)nnc1SCC(=O)NC1=NCCS1`, “inactive”.
